This is part of a sample that, as a whole, favours compounds with a hit. Of some 83,000 tested, about 20% had one in any assay.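 Treatment: one concentration, 48 hours, 96-well format. Scoring: percent growth, with anything below 10 considered active.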 Unmarked numbers belong to inactive results. The source made the active and inactive calls.
Each molecule was assayed on HOP-92 NSCLC (assay: NCI-60 one-dose screen, 48 h (100 = growth as untreated, 0 = no growth, -100 = all killed)). Conditions: 10 µM unless noted.
`CCOC(=O)c1ccccc1NC(c1ccccc1)c1ccc2cccnc2c1O` (stereo not drawn) was tested, and the growth was 16.5%. With `O=S(=O)(NCCCNc1nccc(-c2c(-c3ccc(O)cc3)nc3sccn23)n1)c1ccc(F)cc1` the growth was 12.3%. For `C=CCc1cc(Cl)cc2c(OC(C)=O)c(C(C)=O)c(-c3ccccc3)nc12`, the growth was 105%. For `NC(=O)c1cccc(N2Cc3ccccc3OC3=C2C(=O)c2c(O)ccc(O)c2C3=O)c1`, the growth was -91.8% (active). In the case of `Cc1cccc(NC(=O)c2sc3nc4c(cc3c2N)CCC4)c1C`, the growth is reported as 17.7%. `COc1ccc(/C=C2\CCCC3=C2NC(C)=NC3c2ccc(OC)c(OC)c2)cc1OC` (stereo not drawn) was tested, and the growth was 30.1%. For `COc1cc(NS(C)(=O)=O)ccc1Nc1c2ccc([N+](=O)[O-])cc2nc2c(C)cccc12`, the growth was -23.8% (active). Molecule `CC/C=C\C[C@H](O)C/C=C1/C(=O)C(Cl)=C[C@@H]1C/C=C\CCCC(=O)O` has a growth of 98.3%. In the case of `CCC(=O)Oc1cc(/C=C/C(=O)O[C@H]2C[C@H]3CN4CCc5c([nH]c6cc(OC)ccc56)[C@@H]4C[C@@H]3[C@@H](C(=O)OC)[C@@H]2OC)ccc1OC`, the growth is reported as -1.22% (active). With `Nc1ccccc1C#C/C=C\C#Cc1cccc(O)c1` the growth was -30.1% (active). Work on `O=C(CSc1nc(-c2ccc(Cl)cc2)cn1-c1ccc(Cl)cc1)c1ccc(Br)cc1` yielded a growth of 43.9%. With `COC(=O)CCCCCN=Cc1c(O)c(O)c(C(C)C)c2cc(C)c(-c3c(C)cc4c(C(C)C)c(O)c(O)c(C=NCCCCCC(=O)OC)c4c3O)c(O)c12` the growth was -5.66% (active). `C=CCOc1cccc(/C=C/C(=O)c2sc(Nc3cccnc3)nc2C)c1` was tested, and the growth was 74.7%. With `CC(=O)Nc1nc(C(=O)N2N=C(C)/C(=C/c3cccs3)C2=O)cs1` the growth was 99.1%. With `COc1cc(C2C=C(C)N=C3SC(C)=NN32)cc(OC)c1OC` (stereo not drawn) the growth was 90.9%. In the case of `COc1cc(C2C=C(C)N=C3SC=CN32)cc(OC)c1OC` (stereo not drawn), the growth is reported as 91.6%. With `CC/C=C\C/C=C\C[C@H]1C/C=C2/C(=O)C=C[C@H]2C/C=C\CCC(=O)O1` the growth was -10% (active). In the case of `COc1ccc(C2=NN(c3ccc(S(N)(=O)=O)cc3)C(c3cn(-c4ccccc4)nc3-c3ccc(Cl)cc3)C2)cc1` (stereo not drawn), the growth is reported as 110%. With `O=C(CCCn1c2c(sc3ccccc32)c(=O)n2nnc(-c3ccccc3)c12)NCCc1cnc[nH]1` the growth was -75.7% (active). With `CCOC(=O)C1=C(CSC(=S)N(C2CCCCC2)C2CCCCC2)N(C)C(=O)NC1c1ccccc1` (stereo not drawn) the growth was 69%. Work on `COc1cccc(-c2nc3sccn3c2-c2ccnc(NCCNS(=O)(=O)c3ccccc3)n2)c1` yielded a growth of 62.6%. `COC(=O)c1ccc2nc(-c3cc4ccccc4n3C)n(CCCCOc3cc4c(cc3OC)C(=O)N3CCC[C@H]3C=N4)c2c1` was tested, and the growth was -28.5% (active). With `CCn1cc(C(=O)O)c(=O)c2cc(F)c(N3CCN(S(=O)(=O)c4ccc(Cl)cc4Cl)CC3)cc21` the growth was -9.06% (active). `CN(C)c1nc(N)c(N=O)c(N)n1` was tested, and the growth was 102%. For `COc1cc(C(=O)/C=C/c2cc(C(=O)c3cc(OC)c(OC)c(OC)c3)ccc2OC)ccc1N`, the growth was 46.1%. With `COc1ccc(C2CC(c3cccs3)=NN2c2ccc(S(=O)(=O)NC(=O)Nc3ccc(C)cc3)cc2)cc1` (stereo not drawn) the growth was 84.9%. For `COc1cccc(/C=C2\SC(N3CCN(c4ccccn4)CC3)=NC2=O)c1`, the growth was 92.7%. `Nc1nc(N)c2nc(CNc3ccc(C(=O)CC(CCC(=O)O)C(=O)O)cc3)cnc2n1` (stereo not drawn) was tested, and the growth was -3.77% (active). `Cc1ccc2nc(SCn3nnc4ccccc4c3=O)[nH]c2c1` showed a growth of 82.8%. With `O=C1Nc2cc(Cl)ccc2Oc2cc(Oc3ccccc3)ccc21` the growth was 115%. For `OC1CC2c3ccccc3C1c1ccccc12` (stereo not drawn), the growth was 96.2%. With `N#Cc1ncc(-c2ccc(F)c(F)c2F)c(NC2CCCCCC2)n1` the growth was 65.1%. With `CC(C)(C)c1ccc(S(=O)(=O)Oc2ccc3c4c(c(=O)oc3c2)CCCCC4)cc1` the growth was 3.94% (active). `CC(Cc1nnc(SCC(=O)Nc2ccc(I)cc2)n1N)c1ccccc1` (stereo not drawn) gave a growth of 76.7%. Work on `CCN(Cc1ccc(CN(CC)C(=O)C(Cl)(Cl)Cl)cc1)C(=O)C(Cl)(Cl)Cl` yielded a growth of 33.1%. `NC(=O)NC(=O)/C=C/C(=O)OCCCl` showed a growth of 71.6%. With `CC(=O)OCC1OC(OCC2OC(OC(C)=O)C(OC(C)=O)C(OC(C)=O)C2OC(C)=O)C(OC(C)=O)C(OC(C)=O)C1OC(C)=O` (stereo not drawn) the growth was 91.7%. `O=C1c2ccccc2C(=O)c2c1oc1oc3c(c(=O)c21)c(=O)n(-c1ccccc1)c1ccccc31` was tested, and the growth was 80%.

Source: PubChem BioAssay (NCI)
